# Only some compounds are listed: those with a hit (about 14% of all), similar ones and a draw of the others.
# CHX counter – counter-screen for Shiga toxin inhibitors: cycloheximide protein synthesis inhibition | cell reporter, cycloheximide protein synthesis inhibition counterscreen | max response, % | 300,000 compounds, 12% hits; in the data active = max response mostly above about 13%, no sharp cut-off; inactive = mostly below about 14%; note: read at 38.3 µM for the half of the compounds with a filed dose; 0% is about no effect
# LmPK inhibitor – LmPK (Leishmania mexicana) enzyme inhibition; purified LmPK, Kinase-Glo ATP luminescence, 1 h; 290,000 compounds, 0.37% hits; Potency, µM (highest dose often 57.5 µM), without a hit: at the top dose activity change, negative = inhibition, hits mostly inhibitors; Q27686; note: potency is the fitted concentration of half-maximal effect; % is set by controls: 0 for no effect and ±100 for the full control effect
#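 Purified LmPK (0.1 nM) converted ADP (0.1 mM) to ATP with PEP (0.5 mM) in imidazole buffer pH 7.2 with KCl and MgCl2, 1 h at room temperature. ATP was read by Kinase-Glo luminescence; data normalized to uninhibited and no-enzyme controls.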
# NS1 function inh – blocks influenza NS1 protein function. Potency, µM (series often up to 46.1 µM), without a hit: at the top dose activity, positive = more growth. 270,000 compounds, 0.4% hits; calls by dose curve; note: potency is the fitted concentration of half-maximal effect; actives are rising curves; nearly all actives have a fitted effect of over 50% in size
#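 Recovery from NS1-induced slow growth read by OD600 in budding yeast switched to galactose assay medium (pH 6.0, -URA) at 1:100 dilution. Compound 23 nl per well; the matching strain lacking NS1 serves as control.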
# Giardia FBPA inh-1 – Giardia lamblia aldolase inhibition; A8B2U2; AID 2451; purified Giardia FBPA; Potency, µM (series often up to 59.6 µM), for inactives: at the highest dose activity, negative = inhibition, usual class: inhibitors; 290,000 compounds, 0.71% hits; note: potency is the fitted concentration of half-maximal effect; % is set by controls: 0 for no effect and ±100 for the full control effect; nearly all actives have a fitted effect of over 55% in size
#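 40 nM FBPA preincubated 10 min at RT with compound (up to 57.5 uM final), then substrate plus GAPDH/TPI/NAD/arsenate coupling and diaphorase/resazurin added. Fluorescence read after 20 min at RT, 525/598 nm.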
# Shiga toxin inh – Shiga toxin inhibition; inhibition, % at 38.7 µM; Vero cells, Shiga toxin protein synthesis inhibition reporter; AID 2315; 290,000 compounds, 9.2% hits; in the data active = inhibition mostly above about 28%, no sharp cut-off; inactive = mostly below about 43%; note: 0% is about no effect
# NS1 inh valid – influenza NS1 function inhibition validation; influenza NS1 function cell assay, 15-point titration; activity change, negative = inhibition, % at 32.9 µM; 1,400 tested, under 10 active; shares compounds with NS1 function inh; calls by dose curve; note: 0% is about no effect
# Giardia growth – inhibitors of Giardia lamblia growth; shares compounds with Giardia FBPA inh-1; Giardia lamblia trophozoite growth inhibition; Potency, µM (doses to about 57.5 µM), inactives show at the highest dose activity change, negative = inhibition, usual class: inhibitors; 1,500 compounds, 5% hits; AID 2785;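 note: potency is the fitted concentration of half-maximal effect; trophozoites exposed to compound for 48 h at 37 °C; % is set by controls: 0 for no effect and ±100 for the full control effect; nearly all actives have a fitted effect of over 70% in size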
# Mammal cell tox – counter-screen for Giardia aldolase inhibitors: mammalian cell toxicity. 1,500 compounds, 4% hits. shares compounds with Giardia FBPA inh-1. AID 2786. Potency, µM (series often up to 57.5 µM), inactives show at the highest dose viability change, negative = toxicity, usual class: inhibitors. mammalian cell viability counter-screen, qHTS;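 note: Chinese hamster ovary cells used as mammalian cytotoxicity surrogate; viability measured as cellular ATP by luminescence; potency is the fitted concentration of half-maximal effect; compound exposure lasted 48 h before reading; % is set by controls: 0 for no effect and ±100 for the full control effect; nearly all actives have a fitted effect of over 60% in size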
# Giardia FBPA inh-2 – confirmation of Giardia fructose-bisphosphate aldolase inhibitors; shares compounds with Giardia FBPA inh-1; purified Giardia aldolase enzyme activity, qHTS; Potency, µM (doses to about 57.5 µM), for the others: at the top dose activity change, negative = inhibition, usual class: inhibitors; 1,500 compounds, 5% hits; AID 2787; note: potency is the fitted concentration of half-maximal effect; % is set by controls: 0 for no effect and ±100 for the full control effect; nearly all actives have a fitted effect of over 45% in size
# Rabbit FBPA inh – blocks rabbit muscle aldolase in Giardia aldolase selectivity test; 1,500 compounds, 4% hits; shares compounds with Giardia FBPA inh-1; Rabbit muscle FBPA enzyme inhibition, selectivity counter-screen; Potency, µM (highest dose often 57.5 µM), for the others: top-dose activity, negative = inhibition, hits mostly inhibitors; note: potency is the fitted concentration of half-maximal effect; % is set by controls: 0 for no effect and ±100 for the full control effect; nearly all actives have a fitted effect of over 60% in size
# Target sequence (P00883 whole entry, looked up): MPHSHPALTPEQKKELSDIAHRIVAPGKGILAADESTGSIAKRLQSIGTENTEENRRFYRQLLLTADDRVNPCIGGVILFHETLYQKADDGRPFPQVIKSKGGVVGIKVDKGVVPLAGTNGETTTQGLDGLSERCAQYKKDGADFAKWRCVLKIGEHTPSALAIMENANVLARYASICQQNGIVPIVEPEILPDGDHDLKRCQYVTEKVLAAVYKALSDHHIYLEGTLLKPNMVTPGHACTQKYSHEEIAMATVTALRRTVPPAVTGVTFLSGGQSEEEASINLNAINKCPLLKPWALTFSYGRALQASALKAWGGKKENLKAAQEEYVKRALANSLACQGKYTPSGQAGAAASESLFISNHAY
# GAPDH counter – counter-screen for Giardia aldolase inhibitors: GAPDH coupling enzyme; shares compounds with Giardia FBPA inh-1; GAPDH coupling enzyme counterscreen, biochemical, qHTS; Potency, µM (highest dose often 57.5 µM), without a hit: at the top dose activity change, negative = inhibition, actives largely listed as inhibitors; 1,500 compounds, 6% hits; note: potency is the fitted concentration of half-maximal effect; % is set by controls: 0 for no effect and ±100 for the full control effect; nearly all actives have a fitted effect of over 55% in size
# * = called active by the depositor; ? = inconclusive; nt = no result given; [ ] = another dose, or the depositor's remark. Unless noted, calls come from the whole dose curve; as a rule, active = well fitted curve in the direction sought with a large enough effect; inconclusive = small, poorly fitted or top-dose-only effect, or another doubt; inactive = no such curve, though single readings can be large; an effect the other way counts as inactive or inconclusive.
SMILES,CHX counter,LmPK inhibitor,NS1 function inh,Giardia FBPA inh-1,Shiga toxin inh,Giardia growth,Mammal cell tox,Giardia FBPA inh-2,Rabbit FBPA inh,GAPDH counter,others
CCN(CC(=O)NCc1ccc(F)cc1)C(=O)CN1CCN(c2ccc(OC)cc2)CC1,-2,-11%,4%,7.9µM*,-4,-17%,5%,-8%,-10%,1%,
CN(CCc1ccccn1)Cc1ccc(Cl)cc1Cl,17*,-4%,-1%,18µM*,60,23%,5%,2%,0%,13%,
Cn1c(CCN2CCCCC2)nc2cc(NC(=O)Nc3ccccc3)ccc21,-3,0%,-4%,-6%,-7,nt,nt,nt,nt,nt,
O=[N+]([O-])c1ccc(Sc2cccc[n+]2[O-])c2nonc12,3,?,-66%,0.35µM*,-2,2µM*,2.2µM*,6.3µM*,16µM*,6.3µM*,
O=C(O)Cn1cnc2c(=S)nc[nH]c21,-1,1%,-4%,3.5µM*,-1,-4%[38.3 µM],-4%,-4%,-4%,-8%,
Cc1ccccc1-c1nc2ccccc2c(=O)n1/N=C/c1ccccc1[N+](=O)[O-],7,0%,3.2µM*,4.5µM*,-18,10µM*,?,?,?,35µM*,NS1 inh valid=16
Cc1ccc(S(=O)(=O)N[C@H]2COC(=O)CC=C[C@@H](C)[C@H]3C=C[C@H](O)[C@@H](COC(=O)CC=C[C@H]2C)O3)cc1,nt,nt,nt,3%[12.9 µM],nt,nt,nt,nt,nt,nt,
Cc1cccc(C(=O)OCCN2CCOCC2)c1,26*,-2%,25%,14µM*,41*,?,2%,3%,9%,9%,
Cn1c(-c2ccc(F)cc2)cnc1NCc1ccccc1F,17*,-8%,8%,28µM*,19,-9%[10.4 µM],2%,1%,3%,11%,
O=C(c1c(F)cccc1F)N(C1CCCCC1)C1CCCCC1,-2,-2%,-38%,4%,35,nt,nt,nt,nt,nt,
CC(=O)N(C)c1ccc(N=Nc2c(C)[nH]n(-c3ccccc3)c2=O)cc1,-1,2%,3%,4.5µM*,-9,19%,0%,5%,5%,15%,
O=c1c(CO)cc(CO)cc(CO)c1O,2,5%,-1%,?,-19,-4%[38.3 µM],-10%,-23%,-10%,-16%,
Nc1ccc2c(c1)C(=O)C(=O)c1ccccc1-2,-9,?,-211%,?,-28,nt,nt,nt,nt,nt,
NC1=NN=C(N2N=C(c3ccc(Br)cc3)CC2(O)C(F)(F)F)n2ncnc2C1 (centres undefined),-5,0%,nt,?,-2,14%[38.3 µM],-1%,3%,1%,-15%,
COc1ccc(C(=O)Nc2cccc(C(=O)N3CCCCC3)c2)cc1,13,-2%,5%,nt,33,nt,nt,nt,nt,nt,
OCC1OC(n2cnc3c(=S)nc[nH]c32)C(O)C1O (centres undefined),nt,nt,nt,4.5µM*,nt,?,6.3µM*,2%,2%,-6%,
O=S1(=O)C2CC3CCC2(CN1Cc1ccccc1)O3 (centres undefined),7,nt,nt,8%,15,nt,nt,nt,nt,nt,
CCOc1ccc(N=Nc2c(C)[nH]n(-c3ccccc3)c2=O)cc1,-3,9%,6%,7.9µM*,nt,-5%,1%,1%,4%,8%,
COC(=O)[C@@]1(Cc2ccc(F)cc2)[C@H]2c3cc(C(=O)N4CCCC4)n(CCc4c[nH]c5cc(F)ccc45)c3C[C@H]2CN1C(=O)c1ccccc1,nt,nt,nt,-9%,nt,nt,nt,nt,nt,nt,
CC(C)(C)N1C(=O)[C@H]2[C@@H]3[C@H](O)[C@H](O)CC(=O)[C@H]3CC[C@H]2C1=O,nt,nt,nt,1%[12.9 µM],nt,nt,nt,nt,nt,nt,
